PAFAH1B3 FP inh: PAFAH1B3 (human) inhibition; Q15102; recombinant PAFAH1B3, FP-rhodamine probe, fluorescence polarization; inhibition, % at 3.39 µM; 340,000 tested, 0.28% active;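 active = inhibition above the screen-wide average of all tested compounds plus 3 SD, cut at about 25% in these data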
pPAFAH inh: pPAFAH (human) enzyme inhibition; 330,000 tested, 1.5% active; Q13093; recombinant pPAFAH, FP-rhodamine probe fluorescence polarization; inhibition, % at 3.39 µM;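 active = inhibition above the mean inhibition across the screen plus 3 SD, cut at about 25% in these data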;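 also: inhibitors block binding of the rhodamine activity-based probe so polarization drops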
PP5 primary: blocks human protein phosphatase 5 activity; purified PP5c, OMFP substrate fluorescence; 320,000 tested, 0.18% active; AID 1987; P53041; inhibition, % at 6.7 µM;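 active = inhibition above the campaign's mean inhibition across all tested compounds plus 3 SD, cut at about 9.5% in these data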
PAFAH2 inh: inhibitors of human PAFAH2; Q99487; recombinant PAFAH2, FP-rhodamine activity probe, fluorescence polarization; inhibition, % at 3.39 µM; 340,000 tested, 0.99% active; AID 492956;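 active = inhibition above the mean over all tested compounds plus 3 SD, cut at about 30% in these data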;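 also: inhibitors block probe labeling of enzyme so polarization drops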
PAFAH1B2 inh: blocks human PAF acetylhydrolase 1b catalytic subunit 2; P68402; 340,000 tested, 1.2% active; recombinant PAFAH1B2, FP-rhodamine activity probe, fluorescence polarization; inhibition, % at 3.39 µM; AID 492953;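 active = inhibition above the mean of all tested compounds plus 3 SD, cut at about 24% in these data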
Target sequence (P68402 whole entry, looked up): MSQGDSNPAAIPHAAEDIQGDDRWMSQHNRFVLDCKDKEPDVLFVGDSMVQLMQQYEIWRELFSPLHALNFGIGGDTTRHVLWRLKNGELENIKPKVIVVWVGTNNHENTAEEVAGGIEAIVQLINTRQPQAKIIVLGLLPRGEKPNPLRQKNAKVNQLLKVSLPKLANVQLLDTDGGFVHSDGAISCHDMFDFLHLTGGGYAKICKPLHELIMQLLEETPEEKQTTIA
CTSL1 counter: counter-screen for PFM18AAP inhibitors: inhibitors of F. hepatica cathepsin L1; recombinant F. hepatica cathepsin L1, Z-Leu-Arg-MCA fluorescence; inhibition, % at 5.96 µM; 300,000 tested, 0.49% active; AID 1906;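 active = inhibition above the mean of all tested compounds plus 3 SD, set per screening campaign, cut at about 17% in these data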
PAFAH1B3 conf FP: PAFAH1B3 (human) inhibition, confirmed; 390 tested, 30% active; AID 493032; shares compounds with PAFAH1B3 FP inh; inhibition, % at 3.39 µM; recombinant PAFAH1B3, FP-Rh activity-based probe, fluorescence polarization;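 active = average inhibition over triplicate runs above the hit cutoff set in the earlier primary screen, cut at about 25% in these data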
A number is an active result; n = inactive; x = not tested or not shown. In the library only some 3% were active in any assay of this set; here they are far more common.

SMILES | PAFAH1B3 FP inh | pPAFAH inh | PP5 primary | PAFAH2 inh | PAFAH1B2 inh | CTSL1 counter | PAFAH1B3 conf FP
Cc1ccc(N=C2NC(=O)S/C2=C\c2ccco2)cc1 | n | n | n | n | n | n | x
CC1OC(Nc2cccc3ccccc23)C(O)C(O)C1O (configuration not stated) | 32 | n | n | n | n | n | n
COC(=O)CN(C#N)c1nc(C)cc(C)n1 | n | n | n | n | n | n | x
COc1ccccc1NS(=O)(=O)c1cccc(C(=O)NCC(c2cccs2)N2CCOCC2)c1 (configuration not stated) | n | n | n | n | n | x | x
CC(C)(C)c1ccc(NC(=O)COC(=O)c2ccc([N+](=O)[O-])s2)cc1 | 38 | n | n | n | n | n | n
C/C(=N\NC(=O)c1cc(-c2cccc([N+](=O)[O-])c2)n[nH]1)c1ccccc1O | 26 | n | n | n | n | n | n
CC(=O)Oc1cccc(N2C(=O)c3cccc4c([N+](=O)[O-])ccc(c34)C2=O)c1 | 28 | n | n | n | n | n | 40
O=C(c1cccc(C(F)(F)F)c1)N1CCC2(CC1)NCCc1[nH]cnc12 | n | n | n | n | n | n | x
CCCNC(=O)c1ccc2c(=O)c(O)c(-c3ccc(C)cc3)[nH]c2c1 | 27 | n | n | n | n | n | n
COc1ccc2c3c(cccc13)N(C)N=C2C | 27 | n | n | n | n | n | n
CC(C)(O)P(C)(=O)c1ccccc1 (configuration not stated) | n | n | n | n | n | n | x
O=C(NNc1cc(Cl)ccc1Cl)c1cccs1 | x | n | n | x | x | n | x
COc1cc(/C=C2/C(=O)NN(c3ccc(C)c(Cl)c3)C2=O)cc([N+](=O)[O-])c1O | n | x | x | n | n | x | x
CN(C)CCCNc1cc(O)c2ncccc2c1 | 29 | n | x | n | n | x | n
O=C(CCC(=O)c1cccs1)NCc1ccccc1Cl | n | n | x | n | n | x | x
COC(=O)c1cc(NC(=O)c2ccccc2)c(=O)oc1C | n | n | n | n | n | n | x
Cc1cc(C(=O)N/N=C/c2cc(N=Nc3ccccc3)ccc2O)n[nH]1 | 29 | n | n | n | n | n | n
CN(C)CCCCCCCCCCC(=O)/C=N/O | 27 | n | n | n | n | n | n
O=C(Nc1cccc(OCC(=O)N2CCOCC2)c1)c1ccc(C(F)(F)F)cc1 | n | n | n | n | n | n | x
O=C1CCC(C(=O)OCc2nnc(-c3ccc(Cl)cc3)o2)=NN1 | n | n | n | n | n | n | x
COc1ccc2cc(C(=O)N/N=C/c3sc4ccccc4c3O)ccc2c1 | 30 | n | n | n | n | n | n
Cc1ccc(-c2[nH]c3cc(C(N)=O)ccc3c(=O)c2O)cc1 | 29 | n | n | n | n | n | n
CCOC(=O)c1ccccc1N1C(=O)CSC1=S | 38 | n | n | n | n | n | 38
CC(=O)c1c(C)[nH]c(C(=O)Nc2ccc(Cl)c(S(=O)(=O)N3CCOCC3)c2)c1C | 28 | n | n | n | n | n | n
CC(C)(C)OC(=O)N1CCCC(C(=O)Nc2ccc(C(=O)NCc3ccccc3)cc2)C1 (configuration not stated) | n | x | x | n | n | x | x
SMILES | PAFAH1B3 FP inh | pPAFAH inh | PP5 primary | PAFAH2 inh | PAFAH1B2 inh | CTSL1 counter | PAFAH1B3 conf FP
Cc1ccc(SC2=C(Sc3ccc(C)cc3)C(=O)c3ccccc3C2=O)cc1 | 38 | n | n | n | n | n | 35
O=S(=O)(c1ccc(Br)cc1Cl)N1CCN(CCO)CC1 | n | n | n | n | n | n | x
COc1ccc(N=C2NC(=O)/C(=C/C=C/c3ccccc3)S2)cc1 | n | n | n | n | n | n | x
CCc1ccc(CN2CCC(C(=O)Nc3ccc(Oc4ccccc4)nc3)CC2)o1 | n | n | n | n | n | n | x
C=CCn1c(C)nc2ccccc2c1=O | n | n | n | n | n | n | x
O=C(Nc1ccc(O)cc1)C1CC=CCC1 (configuration not stated) | 27 | n | n | n | n | n | n
Cc1ccc(C)c(S(=O)(=O)N2CCCOC2CNC(=O)C(=O)NCc2ccccn2)c1 (configuration not stated) | n | n | n | n | n | n | x
CCOC(=O)CNC(=O)C12CC3CC(C1)CC(c1ccc(C)cc1)(C3)C2 | n | n | n | n | n | n | x
